We go through 30 molecules from PubChem BioAssay (NCATS).

Records with an inconclusive call do not appear. Unmarked numbers belong to inactive results. Active and inactive are the calls of the source. Calls come from the whole dose curve; as a rule, active = well fitted cell-killing curve with a large enough effect; inconclusive = small, poorly fitted or top-dose-only effect, or effect the other way; inactive = no such curve, though single readings can be large or run the other way.
Potency is the fitted concentration of half-maximal effect.

The nature of this test: Viability qHTS for spleen associated tyrosine kinase inhibitor (SYKi) drug resistant MV4-11 cells (AID 1963824). Note: nearly all actives have a fitted effect of over 35% in size. The conditions noted are these: SYKi-resistant MV4-11 viability, CellTiter-Glo, 72 h; series mostly up to 45 µM; viability, % of control: at the top concentration. The procedure, abridged:
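SYK inhibitor-resistant MV4-11 AML cells, 500 per well, added to predispensed compounds and incubated 72 hr at 37 C, 5% CO2. Viability measured by CellTiter-Glo luminescence after 10 min at room temperature.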
(Quantitative high-throughput screening tests each substance at several concentrations.)
On to `O=C1c2ccccc2-c2c(NCCc3ccccc3)c(=O)[nH]c3cccc1c23`, for which the Potency is 23.1 µM (active).

Regarding `C[C@@H]1CCC2C(C)(C)[C@H](O)CC[C@]2(C)[C@@]12Cc1c(O)cc3c(c1O2)CN([C@@H](CCC(=O)O)C(=O)O)C3=O` (stereo not given in full), the “viability, % of control” value is 93.5% [at 17.3 µM]. On to `COc1cc(/C=C/C(=O)OC[C@H]2O[C@H](O[C@]3(CO)O[C@H](CO)[C@@H](O)[C@@H]3O)[C@H](O)[C@@H](O)[C@@H]2O)cc(OC)c1O`, for which the “viability, % of control” value is 103% [at 17.3 µM]. Consider `O=C1Cc2c([nH]c3ccc(Br)cc23)-c2ccccc2N1`, for which the Potency is 5.8 µM (active).

On to `CO[C@H]1C[C@@H]2CC[C@@H](C)[C@@](O)(O2)C(=O)C(=O)N2CCCC[C@H]2C(=O)O[C@H]([C@H](C)C[C@@H]2CC[C@@H](OCCO)[C@H](OC)C2)CC(=O)[C@H](C)/C=C(/C)[C@@H](O)[C@@H](OC)C(=O)[C@H](C)C[C@H](C)/C=C\C=CC=C1C`, for which the Potency is 11.8 µM (active). Regarding `Cn1c(=O)c(F)c(Nc2ccc(I)cc2F)c2c(=O)n(CC(O)CO)cnc21` (stereo not given), the Potency was 0.0259 µM (active). For the molecule `Cc1nc2ccccc2n1Cc1ccc(Cl)cc1`, the Potency is 0.422 µM (active). On to `CC(=O)OC1C(O)CC(O[C@@H]2O[C@H](CO)[C@@H](O)[C@H](O)[C@H]2O)C2CCC3C(=O)OC(c4ccoc4)CC3(C)C21` (stereo not given in full), for which the “viability, % of control” value is 98.1% [at 17.3 µM]. As for `C/C=C(/C)C(=O)OC1C=C2C3C(C)C(C)C(OC(=O)C(C)C(C)O)CC3(C)CCC2(C)C2(C)CC(OC(C)=O)C3C(C)(C)C(O)C(=O)CC3(C)C12` (stereo not given), the Potency is 4.32 µM (active).

As for `O=C1CCCC2=C1C(c1ncccc1Br)N=C(Nc1nc3ccccc3o1)N2` (stereo not given), the Potency is 2.59 µM (active). `C=CC(C)(/C=C/c1ccc(O)cc1)CCC=C(C)C` (stereo not given): the Potency was 23.1 µM (active).

Turning to `Cc1ccccc1CN1CCn2c1nc1c(c2=O)CN(Cc2ccccc2)CC1`, the “viability, % of control” value was 96%.

Consider `COc1ccc(F)cc1-c1cc(NC(=O)[C@@H]2CCCNC2)ncc1Cl`, for which the Potency is 0.103 µM (active). Consider `C[C@H]1CC[C@@H]2N(C1)C[C@@H]1[C@H]([C@@H](O)[C@H](O)[C@]3(O)[C@H]1C[C@@]14OC5(O)[C@@H](C[C@@H](O)[C@@H]31)[C@]4(C)CC[C@@H]5O)[C@]2(C)O`, for which the “viability, % of control” value was 106% [at 17.3 µM]. Still for that read-out and setting: then `C=C1C(OC(C)=O)[C@@]23CCC4[C@](C)(C(=O)O)CCC[C@@]4(C)[C@]2(O)CC[C@H]1C3` (stereo not given in full), with 80.2%; and `COc1c2c(c(C)c3c1C(=O)OC3)OC1(C)CC(O)C34OC(OC)(OC3(C)C)C(O)CC4(C)C1C2` (stereo not given), with 90.7% [at 17.3 µM].

On to `COc1ccccc1[C@@H]1C2=C(CC(C)(C)CC2=O)Nc2n[nH]c(C(F)(F)F)c21`, for which the Potency was 23.1 µM (active).

Take `CC(C)=CCc1cc(C(O)C2NC(=O)CNC(=O)C(Cc3c[nH]c4ccccc34)NC(=O)C3CCCN3C(=O)CNC(=O)C(C(C)C)NC(=O)CNC2=O)ccc1O` (stereo not given): the viability, % of control was 92.7% [at 9.25 µM]. On to `CC(=O)O[C@H]1C(=O)[C@@]2(C)[C@H]([C@H](OC(=O)c3ccccc3)[C@]3(O)C[C@H](OC(=O)[C@H](O)[C@@H](NC(=O)c4ccccc4)c4ccccc4)C(C)=C1C3(C)C)[C@]1(OC(C)=O)CO[C@@H]1C[C@@H]2O`, for which the Potency was 0.0044 µM (active). With `C=CC(C)(C)c1[nH]c2cc3c(cc2c1CC1NC(=O)C2CCCN2C1=O)C=CC(C)(C)O3` (stereo not given), the “viability, % of control” value is 68% [at 17.3 µM]. Take `COc1c2c(c(C)c3c1C(=O)OC3)OC1(C)CC(O)C34OC(OC)(CC(O)C3(C)C1C2)OC4(C)C` (stereo not given): the Potency is 10 µM (active). On to `CN[C@H]1CN(c2ccc3c(=O)c(C(=O)O)cn(-c4nccs4)c3n2)C[C@@H]1OC`, for which the Potency was 0.428 µM (active). Regarding `Cc1nc2ccc(CN(C)c3ccc(C(=O)NC(CCC(=O)O)C(=O)O)s3)cc2c(=O)[nH]1` (stereo not given), the Potency was 0.0073 µM (active). In the case of `Cc1cc(N=Nc2ccc(S(=O)(=O)Nc3ccccn3)cc2)c(N)cc1O`, the Potency was 2.59 µM (active). As for `COc1cc(Br)c(S(=O)(=O)Nc2ccc(Cl)c(O[C@@H]3CCN(C)C3)c2)cc1OC`, the Potency is 6.51 µM (active). Take `COCC1OC(n2cnc3c(=O)[nH]cnc32)C(O)C1O` (stereo not given): the “viability, % of control” value is 103%.

For the molecule `OC[C@@]1(O)CO[C@H](OC[C@H]2O[C@@H](OC(CCCCc3ccc(O)cc3)CCc3ccc(O)cc3)[C@H](O)[C@@H](O)[C@@H]2O)[C@@H]1O` (stereo not given in full), the “viability, % of control” value was 96.1% [at 17.3 µM]. On to `C=C(C(=O)O)C1CCC2(C)CCC(O)C(=C)C2C1` (stereo not given), for which the “viability, % of control” value is 98.9%. Consider `COC(=O)C1C(c2ccc(O)cc2)C(C(=O)OC)C1c1ccc(O)cc1` (stereo not given), for which the Potency is 10.1 µM (active). Still for that read-out and setting: then `C#CCOc1ccc2c(c1)c(-c1ccc(C(C)C)cc1)nc(=O)n2C(C)C`, with 9.2 µM (active).
